In ChEMBL document CHEMBL3988442, “University of Dundee, Small-Polar-MMV Screening Library” (2021):
For some assays here: Measured potencies and affinities stand elsewhere.

Experiments:
Design in all cases: scale not given: direction of the effect not stated beside the values
[1] = biological target: Protein translocase subunit SecA (Escherichia coli (strain K12)) (UniProt P10408); assay: Assay to Identify E. coli SecA ATPase Inhibitors; assay type: functional; settings: 30 µM
[2] = biological target: T1, Ubiquitin-activating enzyme e1, putative (Leishmania donovani (strain BPK282A1)) (UniProt E9BSI1); assay: Leishmania donovani Ubiquitin Activating Enzyme (LdE1); assay type: functional; settings: 30 µM
T1 sequence (whole entry): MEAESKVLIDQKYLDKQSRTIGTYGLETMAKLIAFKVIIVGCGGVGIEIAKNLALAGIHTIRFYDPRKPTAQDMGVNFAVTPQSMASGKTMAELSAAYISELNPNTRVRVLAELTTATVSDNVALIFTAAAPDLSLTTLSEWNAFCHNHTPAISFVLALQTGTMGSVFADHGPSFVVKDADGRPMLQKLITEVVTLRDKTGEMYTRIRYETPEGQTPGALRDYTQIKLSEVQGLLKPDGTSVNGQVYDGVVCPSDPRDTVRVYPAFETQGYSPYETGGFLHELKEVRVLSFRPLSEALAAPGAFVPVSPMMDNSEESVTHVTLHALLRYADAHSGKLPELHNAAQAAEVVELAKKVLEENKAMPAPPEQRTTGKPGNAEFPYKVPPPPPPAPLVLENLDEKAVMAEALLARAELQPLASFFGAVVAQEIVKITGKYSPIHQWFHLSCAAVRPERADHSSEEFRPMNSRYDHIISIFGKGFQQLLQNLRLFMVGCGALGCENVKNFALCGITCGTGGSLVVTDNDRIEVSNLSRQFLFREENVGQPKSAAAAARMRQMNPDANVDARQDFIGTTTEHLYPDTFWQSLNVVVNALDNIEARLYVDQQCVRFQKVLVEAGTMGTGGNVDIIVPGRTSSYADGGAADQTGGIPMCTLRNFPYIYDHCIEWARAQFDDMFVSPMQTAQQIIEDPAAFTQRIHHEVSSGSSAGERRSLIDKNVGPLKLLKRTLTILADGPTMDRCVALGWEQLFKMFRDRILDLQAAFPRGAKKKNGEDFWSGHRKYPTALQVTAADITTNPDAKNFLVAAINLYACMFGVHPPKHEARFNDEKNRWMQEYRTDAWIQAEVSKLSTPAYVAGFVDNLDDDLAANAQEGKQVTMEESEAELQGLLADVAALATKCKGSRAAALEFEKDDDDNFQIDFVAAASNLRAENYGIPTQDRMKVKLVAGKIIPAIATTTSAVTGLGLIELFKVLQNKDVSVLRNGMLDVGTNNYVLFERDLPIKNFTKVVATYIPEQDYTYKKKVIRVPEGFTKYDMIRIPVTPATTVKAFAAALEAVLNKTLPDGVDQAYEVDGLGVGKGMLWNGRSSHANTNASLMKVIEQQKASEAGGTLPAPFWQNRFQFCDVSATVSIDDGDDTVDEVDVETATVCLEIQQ

[3] = biological target: AMP-activated protein kinase, AMPK (Homo sapiens) (UniProt P54646+O43741+P54619+Q9UGJ0+Q9Y478+Q13131+Q9UGI9); assay: AMP-dependent Kinase enzyme assay. An in vitro enzyme assay that detects ADP turnover that is directly proportional to AMPK activity. This uses naive AMPK that is activated during the assay with MK-8722; assay type: functional; settings: 30 µM
[4] = biological target: Sialic acid-binding Ig-like lectin 9 (Homo sapiens) (UniProt Q9Y336); assay: Hs-Siglec9 ALPHAscreen SOP 20170721; settings: 10 µM
Sialic acid-binding Ig-like lectin 9 (Homo sapiens), sequence (Q9Y336 whole entry): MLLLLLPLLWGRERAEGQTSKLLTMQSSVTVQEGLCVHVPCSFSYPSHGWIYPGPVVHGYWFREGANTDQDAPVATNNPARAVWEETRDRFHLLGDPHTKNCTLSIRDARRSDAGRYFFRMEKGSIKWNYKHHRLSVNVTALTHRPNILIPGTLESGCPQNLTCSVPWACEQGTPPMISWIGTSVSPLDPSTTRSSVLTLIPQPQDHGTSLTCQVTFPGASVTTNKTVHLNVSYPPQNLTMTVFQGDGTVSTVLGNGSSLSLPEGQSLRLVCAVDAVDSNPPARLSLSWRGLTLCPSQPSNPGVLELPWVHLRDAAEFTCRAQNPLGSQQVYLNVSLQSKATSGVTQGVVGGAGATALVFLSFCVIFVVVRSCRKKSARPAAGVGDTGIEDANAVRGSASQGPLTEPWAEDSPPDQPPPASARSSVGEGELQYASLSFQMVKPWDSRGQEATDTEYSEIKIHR

Trypanosoma cruzi = assay: Trypanosoma cruzi phosphomannomutase and mannose-1-phosphate guanylyltransferase assay; assay type: functional; settings: 10 µM
[5] = biological target: T2, Arginase-2, mitochondrial (Homo sapiens) (UniProt P78540); assay: in vitro enzyme assay to detect the production of urea directly proportional to the activity of Arginase II; assay type: functional; settings: 33.3 µM; further: in the data most compounds retested in dose-response had high values
T2 sequence (whole entry): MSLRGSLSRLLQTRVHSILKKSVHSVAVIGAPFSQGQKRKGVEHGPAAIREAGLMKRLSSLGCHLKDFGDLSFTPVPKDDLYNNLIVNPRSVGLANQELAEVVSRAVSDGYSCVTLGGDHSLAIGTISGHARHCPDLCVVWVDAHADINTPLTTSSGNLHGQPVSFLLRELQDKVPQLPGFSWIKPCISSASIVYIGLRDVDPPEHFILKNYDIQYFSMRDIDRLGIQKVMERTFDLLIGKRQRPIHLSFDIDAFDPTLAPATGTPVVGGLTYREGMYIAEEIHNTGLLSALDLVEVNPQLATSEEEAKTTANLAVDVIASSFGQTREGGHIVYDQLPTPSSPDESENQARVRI

[6] = biological target: T3, Proteasome subunit beta (Trypanosoma cruzi) (UniProt O96673); assay: Trypanosoma cruzi proteasome chymotrypsin-like activity (TcProtChymo) assay.; further: in the data most compounds retested in dose-response had high values; assay type: functional; settings: 9.37 µM
T3 sequence (whole entry): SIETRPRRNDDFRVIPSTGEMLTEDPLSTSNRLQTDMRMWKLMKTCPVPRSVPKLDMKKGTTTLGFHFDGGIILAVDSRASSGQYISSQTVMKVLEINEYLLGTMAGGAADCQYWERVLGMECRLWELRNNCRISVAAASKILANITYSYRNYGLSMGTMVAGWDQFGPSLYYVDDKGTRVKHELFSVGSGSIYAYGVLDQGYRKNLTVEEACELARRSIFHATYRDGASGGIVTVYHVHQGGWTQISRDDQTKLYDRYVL

Homo sapiens = species: Homo sapiens; assay: To identify inhibition of the IFN signalling (Jak-Stat) pathway via expression of an eGFP reporter gene under the control of an IFN-stimulated response element (ISRE) containing MxA promoter.; assay type: functional; settings: 30 µM
[7] = biological target: T4, Tyrosyl-tRNA synthetase, putative (Trypanosoma cruzi (strain CL Brener)) (UniProt Q4DSP6); assay: Trypanosoma cruzi tyrosyl tRNA synthetase (TcYRS) _High Tyrosine SOP; assay type: functional; settings: 30 µM; further: in the data most compounds retested in dose-response had high values
T4 sequence (whole entry): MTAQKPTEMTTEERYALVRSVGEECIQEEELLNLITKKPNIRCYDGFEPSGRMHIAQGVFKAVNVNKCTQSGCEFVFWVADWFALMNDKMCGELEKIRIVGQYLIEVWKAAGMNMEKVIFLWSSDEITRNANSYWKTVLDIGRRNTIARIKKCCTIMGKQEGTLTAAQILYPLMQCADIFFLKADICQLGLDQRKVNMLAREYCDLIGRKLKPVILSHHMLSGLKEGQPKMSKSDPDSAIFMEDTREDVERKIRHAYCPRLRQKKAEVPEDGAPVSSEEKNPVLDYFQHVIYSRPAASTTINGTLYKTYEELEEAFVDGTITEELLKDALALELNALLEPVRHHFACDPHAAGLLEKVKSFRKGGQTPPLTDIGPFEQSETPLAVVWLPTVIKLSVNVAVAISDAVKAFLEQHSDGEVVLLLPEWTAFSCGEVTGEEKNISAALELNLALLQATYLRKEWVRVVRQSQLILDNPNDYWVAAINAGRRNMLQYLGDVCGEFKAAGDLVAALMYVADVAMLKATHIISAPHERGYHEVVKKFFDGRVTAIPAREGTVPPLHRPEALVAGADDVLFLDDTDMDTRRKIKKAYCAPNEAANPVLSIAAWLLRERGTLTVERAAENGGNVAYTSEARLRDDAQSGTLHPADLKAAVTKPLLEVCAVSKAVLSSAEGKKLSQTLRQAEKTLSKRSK

[8] = biological target: T4, Tyrosyl-tRNA synthetase, putative (Trypanosoma cruzi (strain CL Brener)); assay: Trypanosoma cruzi tyrosyl tRNA synthetase (TcYRS) SOP; assay type: functional; settings: 30 µM
[9] = biological target: Chromo domain-containing protein 1 (Saccharomyces cerevisiae (strain ATCC 204508 / S288c) (Baker's yeast)) (UniProt P32657); assay: ScCHD-1 Enzyme Inhibition Assay; assay type: functional; settings: 30 µM; further: in the data most compounds retested in dose-response had high values
Chromo domain-containing protein 1 (Saccharomyces cerevisiae (strain ATCC 204508 / S288c) (Baker's yeast)), sequence (P32657 whole entry, the tested form may be a part): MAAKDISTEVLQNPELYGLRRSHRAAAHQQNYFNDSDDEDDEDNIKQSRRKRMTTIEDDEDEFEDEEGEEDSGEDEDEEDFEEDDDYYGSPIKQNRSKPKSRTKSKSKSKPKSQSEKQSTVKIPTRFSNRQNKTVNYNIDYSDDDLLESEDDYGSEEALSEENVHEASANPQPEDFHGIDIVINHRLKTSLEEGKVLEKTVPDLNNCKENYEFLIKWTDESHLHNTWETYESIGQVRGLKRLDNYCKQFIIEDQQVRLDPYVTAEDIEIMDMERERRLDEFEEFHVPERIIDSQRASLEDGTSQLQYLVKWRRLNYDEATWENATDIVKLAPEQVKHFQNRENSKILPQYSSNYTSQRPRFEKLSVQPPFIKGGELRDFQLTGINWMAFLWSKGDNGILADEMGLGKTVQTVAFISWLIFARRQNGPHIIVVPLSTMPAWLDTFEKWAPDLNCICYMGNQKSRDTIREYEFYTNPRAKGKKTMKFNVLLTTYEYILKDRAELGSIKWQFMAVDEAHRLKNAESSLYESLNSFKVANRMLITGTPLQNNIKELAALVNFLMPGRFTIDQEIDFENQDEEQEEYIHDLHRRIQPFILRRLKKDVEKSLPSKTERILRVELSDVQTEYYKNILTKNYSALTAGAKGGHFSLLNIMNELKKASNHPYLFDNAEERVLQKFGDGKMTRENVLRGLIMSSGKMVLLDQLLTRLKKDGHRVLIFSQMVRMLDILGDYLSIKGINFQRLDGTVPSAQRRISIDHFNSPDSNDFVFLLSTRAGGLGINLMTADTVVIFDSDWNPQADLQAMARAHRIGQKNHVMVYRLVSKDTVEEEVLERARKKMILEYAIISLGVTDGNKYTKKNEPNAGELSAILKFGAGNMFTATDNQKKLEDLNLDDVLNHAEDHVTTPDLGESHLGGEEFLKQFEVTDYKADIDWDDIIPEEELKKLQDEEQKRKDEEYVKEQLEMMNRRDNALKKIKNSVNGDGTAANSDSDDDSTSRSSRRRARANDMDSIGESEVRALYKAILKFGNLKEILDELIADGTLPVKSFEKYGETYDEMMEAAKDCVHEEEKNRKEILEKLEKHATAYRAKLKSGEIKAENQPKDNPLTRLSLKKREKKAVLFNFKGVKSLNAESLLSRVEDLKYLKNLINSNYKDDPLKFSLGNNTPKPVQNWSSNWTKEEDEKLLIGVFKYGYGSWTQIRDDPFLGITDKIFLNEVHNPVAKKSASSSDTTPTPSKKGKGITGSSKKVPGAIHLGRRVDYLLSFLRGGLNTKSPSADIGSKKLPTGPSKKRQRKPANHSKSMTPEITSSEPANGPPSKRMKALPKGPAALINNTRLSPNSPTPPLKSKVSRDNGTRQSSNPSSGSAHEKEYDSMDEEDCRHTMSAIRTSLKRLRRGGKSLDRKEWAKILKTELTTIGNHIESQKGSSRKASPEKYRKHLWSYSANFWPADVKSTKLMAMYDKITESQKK

Protein translocase subunit SecA (Escherichia coli (strain K12)), sequence (P10408 whole entry): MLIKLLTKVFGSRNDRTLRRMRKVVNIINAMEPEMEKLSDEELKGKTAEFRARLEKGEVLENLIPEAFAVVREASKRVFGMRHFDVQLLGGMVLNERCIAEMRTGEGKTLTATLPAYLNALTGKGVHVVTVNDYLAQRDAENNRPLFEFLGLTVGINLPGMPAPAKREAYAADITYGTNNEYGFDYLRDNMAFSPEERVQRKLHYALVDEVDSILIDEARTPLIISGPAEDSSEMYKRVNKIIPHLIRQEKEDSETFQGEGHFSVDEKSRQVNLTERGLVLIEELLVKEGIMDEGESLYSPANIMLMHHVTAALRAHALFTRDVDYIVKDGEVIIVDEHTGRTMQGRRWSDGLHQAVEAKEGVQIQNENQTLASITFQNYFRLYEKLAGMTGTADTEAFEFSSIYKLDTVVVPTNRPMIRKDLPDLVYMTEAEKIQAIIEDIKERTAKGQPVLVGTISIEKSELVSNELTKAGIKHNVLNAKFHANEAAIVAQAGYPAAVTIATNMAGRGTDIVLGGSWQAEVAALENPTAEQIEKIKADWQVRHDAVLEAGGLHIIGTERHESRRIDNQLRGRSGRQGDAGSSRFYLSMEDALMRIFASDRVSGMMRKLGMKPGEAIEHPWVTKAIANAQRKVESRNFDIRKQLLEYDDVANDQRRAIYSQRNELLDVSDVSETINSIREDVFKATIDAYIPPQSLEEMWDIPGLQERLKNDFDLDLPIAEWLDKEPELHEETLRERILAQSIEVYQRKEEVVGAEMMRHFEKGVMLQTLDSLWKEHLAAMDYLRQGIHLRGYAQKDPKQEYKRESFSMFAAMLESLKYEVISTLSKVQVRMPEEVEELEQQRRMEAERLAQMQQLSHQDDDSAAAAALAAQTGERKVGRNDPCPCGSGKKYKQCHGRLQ

Structure (SMILES)	Percent Effect [1] [%]	Percent Effect [2] [%]	Percent Effect [3] [%]	Percent Effect [4] [%]	Percent Effect (Trypanosoma cruzi) [%]	Percent Effect [5] [%]	Percent Effect [6] [%]	Percent Effect (Homo sapiens) [%]	Percent Effect [7] [%]	Percent Effect [8] [%]	Percent Effect [9] [%]
Cn1nnc2cc(C(=O)N3CCCC3Cc3ccccc3)ccc21 (stereo unspecified)	-4.28	2.74	2.56	2.89	4.11	-3.18	5.68	7.53	0	5	-4.61
Cc1ncnc2c1CCN(Cc1ccccn1)CC2	-2.86	-2.74	-0.577	1.97	-3.57	-0.798	1.46	-16.5	3.12	-1.24	5.72
O=C(Cc1noc2ccccc12)N1CCCC1c1noc(C2CC2)n1 (stereo unspecified)	0.239	-2.7	-6.79	3.85	-4.62	0	7.39	86.2	2.46	-6.17	5.86
CCOC(=O)[C@]12CCCN(Cc3nccs3)C[C@H]1CN(CCN(C)C)C2	-2.1	13	1.26	-3.57	-0.493	7.1	16.2	8.87	2.12	8.97	-10.9
O=C(c1ccoc1)N1CCCn2cnc(COCC3CC3)c2C1	-3.46	13.5	6.15	-4.88	1.07	9.24	22.1	0.302	2.16	15.4	-0.464
CC(C)(C)n1cc(C(=O)N2CCN(Cc3ccsc3)CC2)cn1	-3.19	10.5	2.2	9.1	7.71	-3.06	3.51	-5.26	6.37	17.1	-11
CC(C)c1nn(C)c(N(C)C)c1CNCc1cccc(CN(C)C)c1	-1.46	18.4	-8.3	3.17	-7.94	3.6	3.81	2.21	8.37	18.5	-4.8
CCc1ncnc2c1CCN(Cc1ccccn1)CC2	-1.83	-1.33	-3.43	-1.27	-5.11	-11.4	0	-11.7	-3.17	-5.13	-3.62
CN(C)CCO[C@@H]1CC[C@H]2[C@H]1OCCN2C(=O)COc1ccccc1	-2.92	0	-3.78	3.69	-0.88	-27.1	17.7	8.7	-1.08	0	1.68
CC(C)CCC(C)NC(=O)c1ccc(OCC(N)=O)cc1 (stereo unspecified)	0.307	10.8	-4.08	5.06	-2.7	-1.43	10.5	11.1	5.82	12.2	-4.44
O=C(Nc1nncs1)NC1CCOc2ccccc21 (stereo unspecified)	-3.81	2.74	5.12	-2.09	-6.55	-0.399	9.85	17	2.08	13.6	-8.1
Clc1ccccc1C1(c2ccnc(-c3ccncc3)n2)CCNCC1	-0.572	7.79	3.38	10.4	-2.26	-8.28	17	16.3	6.45	13.6	2.54
CC(C)(C#N)C(=O)N1CCCC(c2cc(C(F)(F)F)[nH]n2)C1 (stereo unspecified)	-6.75	16.2	-6.25	19.3	3.44	-2.03	4.85	14.8	2.97	11	-8.63
c1cnnc(NCC2CN(CCN3CCCCC3)CCO2)c1 (stereo unspecified)	-2.02	-7.79	5.05	6.18	9.74	-3.56	1.01	-18.9	0.971	7.32	-2.7
CCn1cnnc1CNC(=O)N(C)Cc1ccc(F)c(F)c1	-2.13	18.9	-11.7	14.1	1.04	-5.21	7.57	8.28	7.39	18.5	-7.63
COc1ccc(C)cc1CN(C)Cc1nc2c(cnn2C)c(=O)[nH]1	-1.35	18.4	1.85	2.21	2.52	-4.32	7.02	7.09	9.36	23.5	-5.71
